Unmarked numbers belong to inactive results.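 How the source made its calls: active means inhibition at or above 50% at 10 µM; inactive means inhibition below 50%.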
Assay: inhibitors of Sendai virus-induced IRF3 signaling, primary screen, TLR/RLR signaling modifier project, cell-based, Sendai virus stimulus, luciferase, 10K MLSCN set (AID 602276);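 further: firefly luciferase from ISG56 promoter only with Renilla not read in this screen; 0% = Sendai virus plus DMSO and 100% = medium plus DMSO without virus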
Conditions: HEK293 RL24 IRF3 luciferase reporter, at 10 µM, active compounds read high

| Compound | inhibition [%] |
| --- | --- |
| COc1ccc(CNc2ccc(C(=O)O)cc2)cc1 | -4.3 |
| COc1ccc(-c2cc(O)cc(O)c2)cc1 | -15.5 |
| CCCC(=O)Nc1ccccc1-c1nnn(CC(=O)Nc2ccc(OCC)cc2)n1 | 12.2 |
| CCOC(=O)c1c(-c2ccc(C)o2)csc1NC(=O)COC(=O)c1cccs1 | 7.28 |
| O=C(Nc1cccc(Cl)c1)N1CCN(Cc2ccccc2)CC1 | -35.1 |
| C/C=C/COC(=O)c1[nH]c2c(c1C)C(=O)CC(c1ccco1)C2 (stereo unspecified) | 25.7 |
| CC(=O)NC(CCS(C)(=O)=O)C(=O)Nc1cccc(C)c1C (stereo unspecified) | 17.7 |
| CCOC(=O)c1cn(CC)c2cc(N3CCOCC3)c(F)cc2c1=O | 3.57 |
| CCCCC(=O)NCCc1ccc(S(N)(=O)=O)cc1 | 3.38 |
| CCOc1ccc(-c2c(C#N)c(N)nc3c2c(=O)n(C)c(=O)n3C)cc1OC | 14.3 |
| COc1ccc(NC(=O)c2cc(C)on2)cc1OC | 6.93 |
| COc1ccc(CCNS(=O)(=O)c2ccc3oc(C(=O)O)c(C)c3c2)cc1OC | 12.5 |
| O=C(Nc1cccnc1)c1ccc2c(c1)C(=O)N(Cc1cccnc1)C2=O | 5.57 |
| CCCc1nnc2n1N=C(c1ccc(OC)c(OC)c1)CS2 | 16.9 |
| CC(C)(C)NC(=O)CN(C(=O)CS(=O)CC(=O)Nc1ccc(F)cc1)c1ccc(Cl)cc1 (stereo unspecified) | 19.1 |
| O=C(Nc1nnc(CCN2CCCCC2)s1)C1CCCCC1 | 15.1 |

— PubChem BioAssay
